According to PubChem BioAssay AID504386 (National Center for Advancing Translational Sciences (NCATS), 2011):
Records with an inconclusive call do not appear. Active and inactive are the calls of the source. The call rests on the fitted dose curve; in most records, active means well fitted curve in the direction sought with a large enough effect; inconclusive means small, poorly fitted or top-dose-only effect, or another doubt; inactive means no such curve, though single readings can be large or run the other way.

Target: Runt-related transcription factor 1 (Homo sapiens) + Core-binding factor subunit beta (Homo sapiens) (UniProt Q01196+Q13951)
Sequence (Q01196 whole entry, looked up): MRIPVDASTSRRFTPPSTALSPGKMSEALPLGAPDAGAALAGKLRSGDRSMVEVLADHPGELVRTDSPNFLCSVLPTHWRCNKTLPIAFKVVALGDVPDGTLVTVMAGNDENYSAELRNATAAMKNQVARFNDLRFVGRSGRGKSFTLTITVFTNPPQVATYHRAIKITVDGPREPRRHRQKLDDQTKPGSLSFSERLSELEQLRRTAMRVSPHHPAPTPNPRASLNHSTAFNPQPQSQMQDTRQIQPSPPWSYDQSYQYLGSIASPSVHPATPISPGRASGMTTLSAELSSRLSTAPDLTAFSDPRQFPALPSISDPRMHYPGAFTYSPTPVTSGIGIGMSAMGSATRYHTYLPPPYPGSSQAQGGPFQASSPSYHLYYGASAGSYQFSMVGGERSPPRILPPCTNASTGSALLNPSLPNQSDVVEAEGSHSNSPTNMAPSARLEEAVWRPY
Sequence (Q13951 whole entry, looked up): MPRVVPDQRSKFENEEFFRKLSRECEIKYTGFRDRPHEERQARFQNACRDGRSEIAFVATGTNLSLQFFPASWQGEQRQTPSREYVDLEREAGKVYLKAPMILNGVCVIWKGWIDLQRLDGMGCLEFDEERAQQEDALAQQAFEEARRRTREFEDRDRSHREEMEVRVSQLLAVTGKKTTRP
Assay: qHTS Assay for Compounds Blocking the Interaction Between CBF-beta and RUNX1 for the Treatment of Acute Myeloid Leukemia: SAR for Probe
Conditions: AlphaScreen CBFb-His/RUNX1-biotin binding, biochemical
Excerpt: NIH Chemical Genomics Center [NCGC] NIH Molecular Libraries Probe Production centers Network [MLPCN] MLPCN Grant: X01MH083259-01 Assay Submitter (PI): Paul Liu NCGC Assay Overview: Core Binding Factor (CBF) abnormalities are associated with 20-25% of all acute myeloid leukemias (AML), of which 5-10% are further sub classified as acute myelomonocytic leukemia with eosinophilia, also known as M4Eo in the FAB classification scheme. This subtype of leukemia is usually associated with chromosome 16 inversion (p13:q22). Chromosome 16 inversion results in formation of the fusion oncogene CBFB-MYH11, which encodes the fusion protein CBF-beta-SMMHC. […] It has been hypothesized that the interference of CBF-beta and RUNX1 binding could have therapeutic implications for patients with CBF mediated leukemias. […]
NCGC Assay Protocol Summary: Step, Parameter, Description (1) Reagent, 3 uL CBFb-His/RUNX1-biotin mix incubated together for 20 minutes at room temperature (30 nM each) (2) Compound or control, 23 nL compound stock solution (3) Incubation, 15 minutes at Room temperature (4) Reagent, 1 uL 50 ng each of beads (Nickel beads and streptavidin beads) (5) Incubation, 90 minutes at Room temperature (6) Detection, […], Envision reader in AlphaScreenTM mode Keywords: MLSMR, MLPCN, NIH Roadmap, qHTS, NCGC, Core binding factor, CBF, CBF-beta, Acute myeloid leukemia

CN1C(=O)CN=C(c2ccc[nH]2)c2cc(Cl)ccc21 (tested in a mixture with another compound)
Potency: 109 µM (active)

CCN(CC)CCN1C(=O)CN=C(c2ccccn2)c2cc(Cl)ccc21
Potency: 21.7 µM (active)
